# In PubChem BioAssay (NCI):
# About 83,000 compounds went through this panel and 20% of them were active in at least one assay; those are over-represented in the sample as a whole.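 Testing used 96-well plates and a 48-hour single-concentration exposure. Example: -40 means 40% of the starting cells died.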 Calls of active or inactive are those of the source. How the source made its calls: active means growth percent below 10; inactive means the rest.
# Tested on: SF-268 CNS
# Assay: NCI-60 one-dose screen, 48 h (100 = growth as untreated, 0 = no growth, -100 = all killed)
# Conditions: 10 µM unless noted
row,SMILES,growth
1,CC1(C)CC[C@]2(C(=O)O)CC[C@]3(C)C(=CCC4[C@@]5(C)C[C@@H](O)[C@@H]6OC(c7ccccc7O)OC[C@@]6(C)C5CC[C@]43C)C2C1 (some centres undefined),56% (inactive)
2,CN(c1ccc(Br)cc1)S(=O)(=O)c1ccc(-c2cnc(C3CC3)o2)cc1,65.9% (inactive)
3,CN1CCN(c2nc(-c3csc(-c4ccncc4)n3)cc3ccccc23)CC1,72.8% (inactive)
4,O=C(O)c1ccc(-n2cc(CNc3ccc(F)cc3)c(-c3ccc(C(F)(F)F)cc3)n2)cc1,80.9% (inactive)
5,CSc1nccc(-c2c(-c3ccc(F)c(OCc4ccc(F)cc4)c3)nc3sccn23)n1,83.9% (inactive)
6,O=C(COc1ccc(C2SCC(=O)N2c2ccccc2)cc1)c1ccccc1 (centres undefined),93.4% (inactive)
7,O=C(O)CNS(=O)(=O)c1ccc(Oc2ccc(S(=O)(=O)NCC(=O)O)cc2)cc1,96.6% (inactive)
8,Cn1nc(Nc2ccccc2)c(C(=O)NN)c1N,103% (inactive)
9,COc1cc(/C=N/n2cnc3oc(-c4ccccc4)cc3c2=N)cc(CN2CCN(C)CC2)c1O,93.6% (inactive)
10,CC(C)SC1=NC(=C(C(=N1)NC2=ClC=CC=C2)C#N)C3=CC=CC=C3,78.4% (inactive)
11,NS(=O)(=O)c1ccc(Nc2nc(N/N=C/c3ccc(F)cc3)nc(Nc3ccccc3)n2)cc1,41.3% (inactive)
12,C#C[C@]1(O)CC[C@H]2[C@@H]3CC=C4c5sc(Nc6cccc(C)n6)nc5CC[C@]4(C)[C@H]3CC[C@@]21C,-7.63% (active)
13,CNC(=O)c1cc(Oc2ccc3nc(NC(=O)c4cc(C)cc(C)c4)sc3c2)ccn1,82.4% (inactive)
14,C=C(C)[C@@H]1CC[C@]2(COS(C)(=O)=O)CC[C@]3(C)[C@H](CC[C@@H]4[C@@]5(C)CCCNC(C)(C)[C@@H]5CC[C@]43C)[C@@H]12,106% (inactive)
15,CC(C)=CCc1c2c(c(O)c3c1O[C@]14C(=C[C@@H]5C[C@H]1C(C)(C)O[C@@]4(C/C=C(/C)C(=O)O)C5=O)C3=O)CC(O)C(C)(C)O2 (some centres undefined),-40.7% (active)
16,O=C(Cn1cc(CN2C(=O)c3ccc([N+](=O)[O-])cc3C2=O)nn1)Nc1ccccc1Br,106% (inactive)
17,COc1cc(-c2nc(SCc3ccc(C)cc3)[nH]c(=O)c2C#N)ccc1OCc1ccccc1,97.6% (inactive)

row,SMILES,growth
1,CC(C)N=C(N/C(N)=N/c1nc2ccccc2s1)NC(C)C,81.3% (inactive)
2,O=C(Nc1cc(Cl)cc(Cl)c1)Nc1ccc2oc(=O)ccc2c1,24.8% (inactive)
3,CS(=O)(=O)c1nccc(-c2c(-c3ccc(F)c(OCc4ccccc4)c3)nc3sccn23)n1,104% (inactive)
4,COc1ccc(C2C(C#N)=C(N)Oc3c2sc2ccc(C)cc32)cc1 (centres undefined),44.7% (inactive)
5,C#C[C@]1(O)CC[C@H]2[C@@H]3CC=C4c5sc(-c6ccccn6)nc5CC[C@]4(C)[C@H]3CC[C@@]21C,82.4% (inactive)
6,COc1ccc(OC)c([C@H]2c3[nH]c4ccccc4c3C[C@H]3C(=O)N(CCCCCCC(=O)NO)CC(=O)N23)c1,104% (inactive)
7,Cc1cnc2nc(NN)[nH]n12,99.8% (inactive)
8,COc1ccc(-c2nc3cc(Cl)c(Cl)cc3n2CC(=O)N=Nc2c(O)[nH]c3ccc(Br)cc23)cc1,9.74% (active)
9,O=C(NCCCCCCNC(=O)c1c2c(nc3ccccc13)-c1cccnc1SC2)c1c2c(nc3ccccc13)-c1cccnc1SC2,77.7% (inactive)
10,COc1ccc(-c2ccc3c4c(cccc24)C(=O)N(N2C(=O)c4cccc5cccc(c45)C2=O)C3=O)cc1,97.8% (inactive)
11,COc1ccc(-c2nc3cc(Cl)c(Cl)cc3n2CC(=O)N=Nc2c(O)[nH]c3ccc(Cl)cc23)cc1,51.8% (inactive)
12,CCOC(=O)c1c(NCC(=O)Nc2ccc(Br)cc2)sc2c1CCCC2,58.4% (inactive)
13,CN1C(=O)/C(=C/C=C/c2ccco2)SC1=S,91.2% (inactive)
14,COc1ccc(-c2nnc(SCc3ccc(O)c4ncccc34)o2)cc1,30.9% (inactive)
15,C#CCOc1ccc(/C=N/Nc2nc(-c3cc4cc(Br)cc(Br)c4oc3=O)cs2)cc1,84.8% (inactive)
16,CS(=O)c1nccc(-c2c(-c3ccc(F)c(OCCc4ccc(F)cc4)c3)nc3sccn23)n1 (centres undefined),93.3% (inactive)
17,O=C1[C@@H]2Cc3c([nH]c4ccccc34)[C@H](c3c(Cl)cccc3Cl)N2C(=O)CN1C1CCN(Cc2c(F)cccc2F)CC1,76.1% (inactive)
